From PubChem
In the library only some 19% were active in any assay of this set; here they are far more common.
IL1B secr inh – inhibitors of inflammasome signaling (IL-1 beta secretion); hit rate 4.7% among 360,000; AID 743279; THP-1 LPS/ATP IL-1B secretion, AlphaLISA, 16 h; active compounds read low; activity change, % at 57.5 µM; in the data active = activity change below about -50%; inconclusive = mostly about -30% to -49%
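Secreted IL-1B measured by AlphaLISA bead assay after 16 h compound exposure of THP-1 cells; compounds (final up to 57.5 uM) added 1 h before LPS (250 ng/mL) and ATP (1.25 mM) stimulation; lower signal means less secretion.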
DT40 TDP1 no CPT – qHTS for Inhibitors of human tyrosyl-DNA phosphodiesterase 1 (TDP1): qHTS in cells in absence of CPT; Potency, µM (doses to about 46.2 µM), for the others: at the highest dose activity change, negative = growth inhibition, usual class: inhibitors; DT40 Tdp1-/- hTDP1 cells, no CPT, ATP luminescence, 48 h; hit rate 15% among 420,000; AID 686978, 2013; note: potency is the fitted concentration of half-maximal effect; nearly all actives have a fitted effect of over 55% in size
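Growth kinetics read by CellTiter-Glo luminescence after ≥48 hr at 37 °C. Cells: DT40 Tdp1-/- stably carrying human TDP1, 400 per well, compound exposure in the absence of CPT (DMSO vehicle).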
HT1080 IDH1KD tx – HT-1080 IDH1 knockdown cell toxicity (counter line); Potency, µM (doses to about 46.1 µM), for inactives: at the top dose activity, negative = toxicity, most hits filed as cytotoxic; hit rate 2% among 360,000; HT-1080 IDH1 knockdown viability, ATP luminescence, 48 h;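 note: potency is the fitted concentration of half-maximal effect; 0% = DMSO wells and -100% = cell-free medium wells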
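% activity derives from luminescence (CellTiter-Glo), normalised to DMSO and no-cell wells. HT-1080-IDH1KD cells, 750/well, had 48 h compound exposure at 37 °C.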
DT40 TDP1 CPT – DT40-hTDP1 cell growth loss with CPT; chicken DT40 Tdp1-/-;hTDP1 cells + 20 nM CPT, ATP luminescence, 48 h; Potency, µM (top dose mostly 46.2 µM), without a hit: at the top dose activity change, negative = growth inhibition, actives largely listed as inhibitors; hit rate 12% among 420,000; AID 686979; note: potency is the fitted concentration of half-maximal effect; nearly all actives have a fitted effect of over 55% in size
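Chicken DT40 Tdp1-/- cells stably complemented with human TDP1 were seeded at 400 cells/well in medium containing 20 nM camptothecin, exposed to pin-transferred compounds, and grown at 37 °C for at least 48 hr. Viability was read as ATP luminescence.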
HT1080NT lethal – kills 2HG-producing HT-1080-NT fibrosarcoma cells | HT-1080-NT fibrosarcoma viability, CellTiter-Glo ATP luminescence, 48 h | Potency, µM (highest dose often 46.1 µM), inactives show top-dose activity, negative = less viability, hits mostly cytotoxic | hit rate 1.6% among 360,000 | AID 686970;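 note: NT is the 2HG producing partner of a matched IDH1 knockdown line; potency is the fitted concentration of half-maximal effect; 0% = DMSO-treated cells and -100% = media-only wells without cells; nearly all actives have a fitted effect of over 55% in size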
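Read-out is CellTiter-Glo luminescence after 10 minutes at room temperature, following 48 hours' compound treatment of HT-1080-NT cells (750 cells/well, RPMI, 5% FBS, 37 degrees C).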
Starred values were filed as active, the others as inactive; ? = inconclusive; . = no result given; [ ] = dose if it differs, or a comment. Unless noted, calls come from the whole dose curve; as a rule, active = well fitted curve in the direction sought with a large enough effect; inconclusive = small, poorly fitted or top-dose-only effect, or another doubt; inactive = no such curve, though single readings can be large; an effect the other way counts as inactive or inconclusive. Unless noted, % is set by controls: 0 for no effect and ±100 for the full control effect.

SMILES | IL1B secr inh | DT40 TDP1 no CPT | HT1080 IDH1KD tx | DT40 TDP1 CPT | HT1080NT lethal
CCOC(=O)CC1CCCCN1C(=O)c1ccc2oc(CCc3ccccc3)nc2c1 (stereo unspecified) | 22 | 15µM* | -17% | 21µM* | -13%
COc1cccc(C(=O)Nc2cccc(OCc3cc(=O)n4cccc(C)c4n3)c2)c1 | . | -10% | . | -11% | .
C[C@@H]1CCC(=O)N(CC[C@H](Oc2ccccc2)c2ccccc2)CC1 | -4 | 13µM* | 0% | ? | 13%
CNc1cccnc1C=NNC(N)=S | 80 | 0.92µM* | ? | 1.2µM* | -17%
O=C(CSc1nc(O)c(Cc2ccccc2)c(=O)n1-c1ccccc1)N1CCOCC1 | 9 | ? | 2% | 2% | 0%
COCC(C)n1c(C)cc(C(=O)COC(=O)c2nn(C)c(=O)c3ccccc23)c1C (stereo unspecified) | 13 | ? | 5% | ? | -1%
COc1ccc(NC(=O)CSc2nnc3scc(-c4ccc(Cl)cc4)n23)cc1 | . | -29% | . | -20% | .
C[N+]1(CC2COC(c3ccccc3)(C3CCCCC3)O2)CCCCC1 (stereo unspecified) | . | 6µM* | . | -94% | .
Cc1ccc(C)c(NC(=O)COC(=O)c2c(-c3ccccc3)noc2C)c1 | 12 | -7% | -1% | -4% | -1%
COc1cc(-c2noc(-c3ccc(N4CCOCC4)c([N+](=O)[O-])c3)n2)cc(OC)c1OC | . | 5.2µM* | . | ? | .
COc1ccc(N2C(=O)/C(=C/c3ccc([N+](=O)[O-])cc3)N=C2C)cc1 | 15 | ? | -5% | -16% | 2%
CCS(=O)(=O)N1Cc2cc(C(=O)NCC3CC3)nc(-c3cccc(-c4cccnc4)c3)c2[C@@H]1CCO | -5 | 26µM* | ? | ? | ?
COc1ccc(-c2c(-c3cc(OC)cc(OC)c3)n(C)c3ccc(-c4ccc(S(N)(=O)=O)cc4)cc23)cc1 | -54* | 4.1µM* | -24% | 10µM* | -7%
CC1(C(=O)NS(=O)(=O)C2CC2)CCCN(C(=O)COc2ccccc2)C1 (stereo unspecified) | 40 | ? | 0% | ? | ?
c1ccc(-c2cc(-c3nc4ccccc4[nH]3)c3ccccc3n2)cc1 | -67* | ? | ? | ? | -29%
O=C(c1cc(-c2ccccc2)n[nH]1)N1CCN(S(=O)(=O)c2ccccc2)CC1 | -29 | ? | 8% | ? | 4%
COc1cc(CN2C[C@@H](CO)O[C@@H](n3cnc4c(NCc5ccco5)ncnc43)C2)cc(OC)c1OC | 8 | -29% | 1% | -13% | ?
Cc1ccc(C)c(N2CCN(C(=O)COc3cc(=O)n(C)c4ccccc34)CC2)c1 | -26 | ? | -16% | 15µM* | 2%
CN(C)c1ccc2c(O)cc(=O)n(C)c2c1 | 33 | 16µM* | ? | 15µM* | 6%
CC(C)N(c1ccccc1)c1ccc(NC(=S)NCCN(C)C)cc1 | . | 21µM* | 21µM* | ? | 16µM*
COc1ccc(NC(=O)c2cc(=O)[nH]c(=O)[nH]2)cc1S(=O)(=O)Nc1ccccc1Cl | 15 | -3% | -16% | -24% | ?
CCOC(=O)C1CCN(C(c2cccnc2)c2c(NC(=O)c3ccco3)sc(C)c2C)CC1 (stereo unspecified) | -29 | 1.8µM* | ? | 1.6µM* | -19%
OCC1OC(n2cnc3ccccc32)CC1O (stereo unspecified) | 5 | -1% | 0% | 31% | -2%
CC1CCc2nc(NC(=O)CSc3nc4ccccc4o3)sc2C1 (stereo unspecified) | 8 | 18µM* | ? | ? | ?
O=C([C@@H]1Cc2ccccc2CN1)N1CCN(Cc2ccccc2)CC1 | -2 | 0% | -2% | -8% | -1%
CN(C)c1ccc(S(=O)(=O)N(C)C)cc1NC(=O)Cc1cccc2ccccc12 | -52* | ? | -18% | ? | -1%
C/C(=N\NC(=O)c1ccccc1F)c1cccc(NC(=O)c2ccccc2)c1 | -2 | -18% | 5% | -24% | 13%
O=C1CCC/C(=N/Nc2ccc(Cl)cc2)C1 | 3 | 7.3µM* | -18% | 16µM* | -14%
Cc1nnc(SCC(=O)N2CCN(Cc3ccccc3)CC2)s1 | -3 | ? | -13% | 0% | -12%[9.24 µM]
Cc1ccc(N2CCN(S(=O)(=O)c3ccc4c(c3)NC(=O)C(C)C(=O)N4)CC2C)cc1 (stereo unspecified) | -26 | ? | -19% | ? | 2%
